Where “and” joins values, the source holds several entries; their conditions need not be identical. Equal entries are not always repeated. Records with an inconclusive call do not appear. Some structures have more than one record in an assay (separate samples or runs), and their calls can disagree. Calls of active or inactive are those of the source.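 The calls were made as follows: active = fewer circulating green fluorescent tagged thrombocytes in treated fish, with no visible harm to the embryos; inconclusive = compound visibly harmful to the embryos; inactive = no drop in circulating tagged thrombocytes.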

The nature of one assay: qHTS Assay for Compounds Blocking the Interaction Between CBF-beta and RUNX1 for the Treatment of Acute Myeloid Leukemia: Zebrafish assay for Hematopoiesis, SAR for Probe. To be noted: GFP-cd41 zebrafish embryos, microscopy, 5 days, at 10 uM, stronger effect = lower value. An excerpt:
NIH Chemical Genomics Center [NCGC] NIH Molecular Libraries Probe Production centers Network [MLPCN] MLPCN Grant: X01MH083259-01 Assay Submitter (PI): Paul Liu NCGC Assay Overview: Core Binding Factor (CBF) abnormalities are associated with 20-25% of all acute myeloid leukemias (AML), of which 5-10% are further sub classified as acute myelomonocytic leukemia with eosinophilia, also known as M4Eo in the FAB classification scheme. This subtype of leukemia is usually associated with chromosome 16 inversion (p13:q22). Chromosome 16 inversion results in formation of the fusion oncogene CBFB-MYH11, which encodes the fusion protein CBF-beta-SMMHC. […] It has been hypothesized that the interference of CBF-beta and RUNX1 binding could have therapeutic implications for patients with CBF mediated leukemias. We developed a CBF-beta and RUNX1 binding assay in AlphaScreenTM format and optimized it for high throughput screening to search for inhibitors. The goal of this project is to screen MLPCN's compound collection (MLSMR) for identifying the inhibitors of the interaction between CBF-beta and RUNX1 proteins as research probes. If these probes work well in the animal models, the ultimate goal of this project is to development a new drug treatment for this disease. […] These fish contain a genomic modulation where GFP has been fused to cd41, a marker for thrombocytes, and thus circulating thrombocytes can be easily imaged in anesthetized fish.
Assay protocol: GFP-cd41 zebrafish were kindly provided by the Liu lab. Zebrafish embryos were incubated with compound (<0.1% DMSO final) at 48 hours post fertilization, for 5 days. Embryos were manually scored under a microscope with GFP illumination for circulating GFP-tagged thrombocytes. Keywords: MLSMR, MLPCN, NIH Roadmap, qHTS, NCGC, Core binding factor, CBF, CBF-beta, Acute myeloid leukemia
As for `NCCCC(=O)Nc1ccc(Cl)cc1C(=O)c1ccc[nH]1`, the fish with circulating GFP thrombocytes was 93.3%. As for `CN(C)CC(=O)Nc1ccc(Cl)cc1C(=O)c1ccc[nH]1`, the fish with circulating GFP thrombocytes came to 70%.

The same assay, now with this note: GFP-cd41 zebrafish embryos, microscopy, 5 days, at 25 µM, stronger effect = lower value.
Regarding `NCC(=O)Nc1ccc(Cl)cc1C(=O)c1ccc[nH]1`, the fish with circulating GFP thrombocytes is 100% (inactive). As for `O=C(c1ccc[nH]1)c1cc(Cl)ccc1NC(=O)[C@@H]1CCCN1`, the fish with circulating GFP thrombocytes was 100% (inactive). For `CCC(=O)Nc1ccc(Cl)cc1C(=O)c1ccc[nH]1`, the fish with circulating GFP thrombocytes was 100% (inactive).

Consider `N[C@@H](CCC(=O)O)C(=O)Nc1ccc(Cl)cc1C(=O)c1ccc[nH]1`, for which the fish with circulating GFP thrombocytes is 100% (inactive). Still for that read-out and setting: the result for `NCCCC(=O)Nc1ccc(Cl)cc1C(=O)c1ccc[nH]1` reads 100% (inactive); that for `C[C@@H](N)C(=O)Nc1ccc(Cl)cc1C(=O)c1ccc[nH]1`, 100% (inactive); that for `C[C@H](N)C(=O)Nc1ccc(Cl)cc1C(=O)c1ccc[nH]1`, 100% (inactive). As to `NC(N)=NCCC[C@H](N)C(=O)Nc1ccc(Cl)cc1C(=O)c1ccc[nH]1`, the fish with circulating GFP thrombocytes was 100% (inactive).

Take `CNCC(=O)Nc1ccc(Cl)cc1C(=O)c1ccc[nH]1`: the fish with circulating GFP thrombocytes is 100% (inactive).

On to `CC(C)[C@H](N)C(=O)Nc1ccc(Cl)cc1C(=O)c1ccc[nH]1`, for which the fish with circulating GFP thrombocytes was 100% (inactive).

Consider `N[C@H](Cc1ccccc1)C(=O)Nc1ccc(Cl)cc1C(=O)c1ccc[nH]1`, for which the fish with circulating GFP thrombocytes was 100% (inactive). In the case of `NCCC(=O)Nc1ccc(Cl)cc1C(=O)c1ccc[nH]1`, the fish with circulating GFP thrombocytes was 100% (inactive). For the compound `N[C@H](C(=O)Nc1ccc(Cl)cc1C(=O)c1ccc[nH]1)c1ccccc1`, the fish with circulating GFP thrombocytes is 100% (inactive). On to `CC(C)(N)C(=O)Nc1ccc(Cl)cc1C(=O)c1ccc[nH]1`, for which the fish with circulating GFP thrombocytes is 100% (inactive). Turning to `N[C@@H](Cc1ccccc1)C(=O)Nc1ccc(Cl)cc1C(=O)c1ccc[nH]1`, the fish with circulating GFP thrombocytes is 100% (inactive). On the same count and under the same terms, the figure for `Nc1ccc(Cl)cc1C(=O)c1ccc[nH]1` is 83.3% (active). On the same count and under the same terms, the result for `NCCCC[C@H](N)C(=O)Nc1ccc(Cl)cc1C(=O)c1ccc[nH]1` reads 100% (inactive); that for `N[C@@H](CC(=O)O)C(=O)Nc1ccc(Cl)cc1C(=O)c1ccc[nH]1`, 100% (inactive). `CNCc1nc(-c2ccc[nH]2)c2cc(Cl)ccc2n1`: the fish with circulating GFP thrombocytes was 100% (inactive). For `CC(=O)Nc1ccc(Cl)cc1C(=O)c1ccc[nH]1`, the fish with circulating GFP thrombocytes is 70.8% (active) and 100% (inactive).

Consider `CN(C)CC(=O)Nc1ccc(Cl)cc1C(=O)c1ccc[nH]1`, for which the fish with circulating GFP thrombocytes was 59.4% (active). Consider `NC(=O)C[C@H](N)C(=O)Nc1ccc(Cl)cc1C(=O)c1ccc[nH]1`, for which the fish with circulating GFP thrombocytes was 100% (inactive).

The assay is the same for the next values; noted with them: GFP-cd41 zebrafish embryos, microscopy, 5 days, at 50 uM, stronger effect = lower value.
For `Nc1ccc(Cl)cc1C(=O)c1ccc[nH]1`, the fish with circulating GFP thrombocytes was determined as 70.8%. In turn, `CC(=O)Nc1ccc(Cl)cc1C(=O)c1ccc[nH]1` had a fish with circulating GFP thrombocytes of 66.7%.

The values are drawn from PubChem BioAssay AID504373 (National Center for Advancing Translational Sciences (NCATS), 2011).
